# A number with no mark means an inactive call. Results filed as inconclusive are left out. Entries that show only a call come without a potency. The source made the active and inactive calls. Unless noted, the call rests on the fitted dose curve; in most records, active means well fitted curve in the direction sought with a large enough effect in the repeat runs; inconclusive means weak or mixed curves; inactive means no such curve, though single readings can be large; an effect the other way counts as inactive or inconclusive.
# Assays:
# [1] = qHTS assay to identify small molecule antagonists of the sonic hedgehog signaling (Shh) pathway (AID 1259369; calls by dose curve; further: nearly all actives have a fitted effect of over 45% in size; further: potency means the concentration at half of the fitted maximal effect)
# Procedure, shortened: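 Stable Gli1-Luc reporter NIH/3T3 clone; quantitative HTS in stimulated mode with conditioned medium. Luminescence measured after 24hr compound treatment at 37 C.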
# [2] = target: Estrogen receptor beta (Homo sapiens) (UniProt Q92731); assay: qHTS assay to identify small molecule agonists of the estrogen receptor beta (ER-beta) signaling pathway (AID 1259377; active means well fitted activation curve with a large enough effect in the signal ratio in the repeat runs, not every such curve was filed as active; the % refers to the signal ratio)
# Sequence of Estrogen receptor beta (Homo sapiens) (Q92731 whole entry, looked up, the tested form may be a part): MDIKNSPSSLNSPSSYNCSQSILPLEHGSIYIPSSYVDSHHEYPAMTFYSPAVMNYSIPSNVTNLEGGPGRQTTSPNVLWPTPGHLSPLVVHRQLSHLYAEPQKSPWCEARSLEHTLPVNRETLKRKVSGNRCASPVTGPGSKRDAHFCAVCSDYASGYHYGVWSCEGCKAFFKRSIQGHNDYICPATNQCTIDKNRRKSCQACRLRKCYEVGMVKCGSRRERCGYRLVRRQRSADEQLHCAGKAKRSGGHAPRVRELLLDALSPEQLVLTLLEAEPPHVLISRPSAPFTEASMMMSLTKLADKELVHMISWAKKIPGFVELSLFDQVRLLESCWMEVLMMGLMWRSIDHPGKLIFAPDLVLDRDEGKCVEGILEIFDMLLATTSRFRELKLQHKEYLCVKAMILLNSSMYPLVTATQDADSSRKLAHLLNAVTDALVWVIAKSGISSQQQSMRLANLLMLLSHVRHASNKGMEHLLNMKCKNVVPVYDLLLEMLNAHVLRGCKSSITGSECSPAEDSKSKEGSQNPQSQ
# Procedure, shortened: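 Agonist mode cell assay in GripTite HEK293T cells expressing an ER-beta fusion that drives beta-lactamase from an Upstream Activator Sequence; 16 hr compound exposure at 37C, then 2 h LiveBLAzer B/G FRET substrate at room temperature, fluorescence read-out.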
# [3] = qHTS assay to identify small molecule agonists of the androgen receptor (AR) signaling pathway in the presence of an antagonist - cell viability counter screen (AID 1259379);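 further: MDA-kb2 human breast cancer cells carrying an MMTV luciferase reporter; series mostly up to about 92 µM; nearly all actives have a fitted effect of over 25% in size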
# Procedure, shortened: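 Nilutamide-containing (3.0uM final) MDA-kb2 cultures, 3,000 cells/well, were treated with compounds across 15 concentrations. After 16 hr at 37C with no CO2, cell viability was determined by CellTiter-Fluor fluorescence in the luciferase assay wells.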
# [4] = qHTS assay to identify small molecule antagonists of the estrogen receptor beta (ER-beta) signaling pathway - cell viability counter screen (AID 1259382);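 further: HEK293T cells carrying ER-beta-UAS-bla reporter stimulated with estradiol; series mostly up to about 92 µM; nearly all actives have a fitted effect of over 55% in size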
# Procedure, shortened: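 Viability is scored by CellTiter-Glo luminescence (30 min, room temperature) in ER-beta-UAS-bla HEK293T wells already read for reporter fluorescence. Compound exposure lasts 16 hr at 37C alongside 1nM 17-beta-estradiol in charcoal-stripped serum medium.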
# [5] = target: Thyrotropin receptor (Homo sapiens) (UniProt P16473); assay: qHTS assay to identify small molecule antagonists of the thyroid stimulating hormone receptor (TSHR) signaling pathway (AID 1259385; calls by dose curve; further: nearly all actives have a fitted effect of over 20% in size)
# Sequence of Thyrotropin receptor (Homo sapiens) (P16473 whole entry, looked up): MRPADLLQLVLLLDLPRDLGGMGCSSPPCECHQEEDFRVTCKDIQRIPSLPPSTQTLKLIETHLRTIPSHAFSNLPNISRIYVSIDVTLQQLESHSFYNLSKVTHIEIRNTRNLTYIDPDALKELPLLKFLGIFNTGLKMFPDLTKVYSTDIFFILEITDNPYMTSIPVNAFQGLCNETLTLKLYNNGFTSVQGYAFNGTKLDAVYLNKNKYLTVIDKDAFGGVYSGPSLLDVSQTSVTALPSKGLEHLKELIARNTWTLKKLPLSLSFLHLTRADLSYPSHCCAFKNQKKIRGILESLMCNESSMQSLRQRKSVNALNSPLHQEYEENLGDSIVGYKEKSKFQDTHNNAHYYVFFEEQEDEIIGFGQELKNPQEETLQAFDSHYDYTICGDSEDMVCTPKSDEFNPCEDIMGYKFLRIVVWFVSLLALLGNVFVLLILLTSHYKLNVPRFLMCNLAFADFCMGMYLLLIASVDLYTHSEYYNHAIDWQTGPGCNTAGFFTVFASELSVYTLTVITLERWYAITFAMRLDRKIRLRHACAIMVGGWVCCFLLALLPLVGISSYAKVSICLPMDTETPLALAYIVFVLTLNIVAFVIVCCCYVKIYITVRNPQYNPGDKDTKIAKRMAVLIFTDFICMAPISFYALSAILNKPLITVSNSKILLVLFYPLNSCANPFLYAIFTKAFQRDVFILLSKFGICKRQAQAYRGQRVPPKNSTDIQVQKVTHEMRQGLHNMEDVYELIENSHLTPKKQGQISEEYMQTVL
# Procedure, shortened: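 Antagonist mode: compound-treated TSHR-expressing HEK293 cells were stimulated with 1.5 ng/mL TSH (final) in presence of Ro20-1724 for 30 min at RT. HTRF cAMP detection after 1 h; each compound tested at 15 concentrations, triplicate.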
# [6] = qHTS assay to identify small molecule agonists of the estrogen receptor alpha (ER-alpha) signaling pathway in the presence of an antagonist - cell viability counter screen (AID 1259386);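 further: series mostly up to about 92 µM; cells exposed to compounds for 22 h at 37 °C before the viability read; nearly all actives have a fitted effect of over 30% in size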
# Procedure, shortened: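 In this counter screen, compound effects on VM7Luc4E2 viability were tested in the presence of the antagonist ICI-182,780 at 10.0nM final. Compounds were dosed at 15 concentrations, exposure lasted 22hr, and the CellTiter-Fluor signal was read.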
# [7] = target: Progesterone receptor (Homo sapiens) (UniProt P06401); assay: qHTS assay to identify small molecule antagonists of the progesterone receptor (PR) signaling pathway (AID 1346795; active means well fitted inhibition curve with a large enough effect in the signal ratio in the repeat runs, not every such curve was filed as active; the % refers to the signal ratio; further: potency means the concentration at half of the fitted maximal effect)
# Sequence of Progesterone receptor (Homo sapiens) (P06401 whole entry, looked up): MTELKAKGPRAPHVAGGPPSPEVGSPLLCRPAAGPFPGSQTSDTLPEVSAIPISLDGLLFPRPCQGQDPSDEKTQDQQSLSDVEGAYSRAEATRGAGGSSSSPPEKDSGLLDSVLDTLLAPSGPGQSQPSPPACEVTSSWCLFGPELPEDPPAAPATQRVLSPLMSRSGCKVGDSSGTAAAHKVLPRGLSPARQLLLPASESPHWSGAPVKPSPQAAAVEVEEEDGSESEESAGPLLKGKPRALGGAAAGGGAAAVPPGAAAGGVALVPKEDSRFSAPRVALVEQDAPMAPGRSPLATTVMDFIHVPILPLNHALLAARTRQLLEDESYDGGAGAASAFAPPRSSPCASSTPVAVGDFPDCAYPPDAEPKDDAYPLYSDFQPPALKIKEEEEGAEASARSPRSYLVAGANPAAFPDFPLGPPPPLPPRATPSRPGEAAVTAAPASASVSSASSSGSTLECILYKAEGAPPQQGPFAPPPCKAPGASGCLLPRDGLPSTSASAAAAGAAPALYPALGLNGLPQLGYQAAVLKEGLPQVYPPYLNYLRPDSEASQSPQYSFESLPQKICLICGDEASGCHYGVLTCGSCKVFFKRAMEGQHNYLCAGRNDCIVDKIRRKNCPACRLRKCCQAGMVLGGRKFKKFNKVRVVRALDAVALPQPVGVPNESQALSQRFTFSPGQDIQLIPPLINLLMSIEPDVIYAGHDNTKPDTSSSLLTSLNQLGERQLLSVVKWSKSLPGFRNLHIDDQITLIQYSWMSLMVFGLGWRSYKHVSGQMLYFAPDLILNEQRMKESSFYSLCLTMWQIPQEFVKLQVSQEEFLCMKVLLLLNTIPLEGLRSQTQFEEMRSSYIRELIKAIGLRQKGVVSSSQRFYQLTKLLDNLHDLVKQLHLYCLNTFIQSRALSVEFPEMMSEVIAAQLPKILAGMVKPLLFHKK
# Procedure, shortened: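 Antagonist mode: compounds tested against 1 nM (final) promegestone stimulation in HEK293T cells expressing PR-UAS-bla reporter, 16 hr at 37C, 5% CO2; beta-lactamase activity detected via B/G FRET substrate after 2 hr at room temperature.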
# [8] = qHTS assay to identify small molecule antagonists of the TGF-beta/Smad signaling pathway - cell viability counter screen (AID 1346824); further: nearly all actives have a fitted effect of over 50% in size
# Procedure, shortened: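 Cytotoxicity counter-screen run in the same wells as the beta-lactamase Smad reporter read: CellTiter-Glo luminescence after 30 min at room temperature. HEK 293T SBE-bla cells had 5 hr compound exposure at 37 C with TGF-beta1 (0.25 ng/mL stock).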
# [9] = qHTS assay to identify small molecule agonists of the TGF-beta/Smad signaling pathway - cell viability counter screen (AID 1346829); further: top concentration of the series differs between compounds; nearly all actives have a fitted effect of over 45% in size
# Procedure, shortened: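 Tox21 qHTS format: SBE-bla HEK 293T cells treated with DMSO-dissolved compounds for 5 hr; CellTiter-Glo luminescence after 30 min at room temperature.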
# [10] = qHTS assay to identify small molecule agonists of the TGF-beta/Smad signaling pathway (AID 1346859; active means well fitted activation curve with a large enough effect in the signal ratio in the repeat runs, not every such curve was filed as active; the % refers to the signal ratio; further: series mostly up to about 77 µM)
# Procedure, shortened: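 Reporter line: HEK 293T with stably integrated SBE-controlled beta-lactamase. Compound exposure lasts 5 hr at 37 C and 5% CO2; substrate loading follows for 2 hr at room temperature, with emission read at 460 and 530 nm.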
# [11] = qHTS assay to identify small molecule agonists of the estrogen receptor beta (ER-beta) signaling pathway - cell viability counter screen (AID 1259380); further: nearly all actives have a fitted effect of over 30% in size
# Procedure, shortened: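 Steps: plate ER-beta-UAS-bla HEK293T cells, rest 6 hr; add compounds in DMSO; incubate 16 hr at 37C, 5% CO2; add FRET substrate 2 hr; add CellTiter-Glo, wait 30 min at room temperature; read luminescence.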
# [12] = target: Estrogen receptor (Homo sapiens) (UniProt P03372); assay: qHTS assay to identify small molecule agonists of the estrogen receptor alpha (ER-alpha) signaling pathway in the presence of an antagonist (AID 1259383; calls by dose curve; further: top concentration of the series differs between compounds; nearly all actives have a fitted effect of over 15% in size)
# Sequence of Estrogen receptor (Homo sapiens) (P03372 whole entry, looked up): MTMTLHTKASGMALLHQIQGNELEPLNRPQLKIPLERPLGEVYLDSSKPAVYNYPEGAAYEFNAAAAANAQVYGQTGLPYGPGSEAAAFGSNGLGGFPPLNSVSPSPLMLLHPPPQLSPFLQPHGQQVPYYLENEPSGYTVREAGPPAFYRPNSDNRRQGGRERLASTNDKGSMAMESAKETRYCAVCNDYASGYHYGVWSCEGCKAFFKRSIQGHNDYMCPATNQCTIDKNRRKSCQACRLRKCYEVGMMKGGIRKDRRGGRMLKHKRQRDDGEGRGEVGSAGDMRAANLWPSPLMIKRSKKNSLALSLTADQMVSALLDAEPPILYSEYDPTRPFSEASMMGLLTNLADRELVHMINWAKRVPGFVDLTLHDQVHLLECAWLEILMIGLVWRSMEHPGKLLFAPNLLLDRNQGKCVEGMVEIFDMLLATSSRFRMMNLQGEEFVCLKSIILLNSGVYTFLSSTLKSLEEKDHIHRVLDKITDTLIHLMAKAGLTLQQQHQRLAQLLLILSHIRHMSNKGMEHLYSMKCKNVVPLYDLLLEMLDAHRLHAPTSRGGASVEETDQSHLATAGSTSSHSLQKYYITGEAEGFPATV
# Procedure, shortened: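 Readout was ERE-driven luciferase luminescence in VM7Luc4E2 cells, which express full-length ER-alpha endogenously. Compounds were tested at 15 concentrations for 22hr alongside 10.0nM ICI-182,780 (final concentration).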
# [13] = target: Progesterone receptor (Homo sapiens) (UniProt P06401); assay: qHTS assay to identify small molecule agonists of the progesterone receptor (PR) signaling pathway (AID 1346784; calls by dose curve; further: nearly all actives have a fitted effect of over 30% in size)
# Procedure, shortened: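 Cells (PR-UAS-bla HEK 293T, GripTite) were plated in assay medium containing 2% charcoal-stripped FBS and incubated 6 hr. Test compounds in DMSO were added for 16 hr at 37C. FRET substrate was then loaded for 2 hr at room temperature before fluorescence reading.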
# [14] = qHTS assay to identify small molecule antagonists of the progesterone receptor (PR) signaling pathway - cell viability counter screen (AID 1346798); further: series mostly up to about 92 µM; nearly all actives have a fitted effect of over 50% in size
# Procedure, shortened: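 Counter screen for cytotoxicity: viability of PR-UAS-bla HEK293T cells was measured with CellTiter-Glo luminescence following 16 hr compound exposure in the presence of R5020.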
# [15] = qHTS assay to identify small molecule agonists of the progesterone receptor (PR) signaling pathway - cell viability counter screen (AID 1346799; calls by dose curve; further: nearly all actives have a fitted effect of over 45% in size)
# Procedure, shortened: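 Cells (PR-UAS-bla HEK293T) are plated at 3,000/well in 2% charcoal-stripped FBS medium, rested 6 hr, dosed and incubated 16 hr at 37C. CellTiter-Glo is then added and luminescence measured after 30 min at room temperature.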
# [16] = target: Thyrotropin-releasing hormone receptor (Homo sapiens) (UniProt P34981); assay: qHTS assay to identify small molecule antagonists of the thyrotropin-releasing hormone receptor (TRHR) signaling pathway (AID 1346877; active means well fitted inhibition curve with a large enough effect in the repeat runs, not every such curve was filed as active; further: series mostly up to about 51 µM)
# Sequence of Thyrotropin-releasing hormone receptor (Homo sapiens) (P34981 whole entry, looked up): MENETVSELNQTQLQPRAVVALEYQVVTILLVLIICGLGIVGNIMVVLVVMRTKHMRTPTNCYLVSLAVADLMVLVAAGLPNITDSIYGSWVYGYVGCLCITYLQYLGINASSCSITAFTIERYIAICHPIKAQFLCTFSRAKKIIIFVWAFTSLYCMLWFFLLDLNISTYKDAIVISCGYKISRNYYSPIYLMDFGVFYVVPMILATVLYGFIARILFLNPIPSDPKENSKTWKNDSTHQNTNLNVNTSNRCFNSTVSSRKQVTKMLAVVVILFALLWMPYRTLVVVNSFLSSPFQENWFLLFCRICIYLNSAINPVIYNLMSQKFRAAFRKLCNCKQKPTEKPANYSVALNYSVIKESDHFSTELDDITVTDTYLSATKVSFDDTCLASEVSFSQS
# Procedure, shortened: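 Kinetic fluorescence (3 min, 1 s resolution) following stimulation with TRH at 1 nM final; HEK293 cells bearing human TRHR; 5 min compound preincubation at RT; concentration-response over 15 points, triplicates.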
# [17] = target: Thyrotropin-releasing hormone receptor (Homo sapiens) (UniProt P34981); assay: qHTS assay to identify small molecule agonists of the thyrotropin-releasing hormone receptor (TRHR) signaling pathway (AID 1346891; calls by dose curve;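 further: HEK293 cells expressing TRHR with calcium dye readout; series mostly up to about 58 µM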)
# Procedure, shortened: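 Cells: TRHR-Hek293, seeded and incubated 18 h. Dye loading: 2 h at 37 °C. Compound added from DMSO stock by pin tool. Read-out: kinetic calcium fluorescence over 3 min.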
# [18] = qHTS assay to identify small molecule agonists or antagonists of the thyroid stimulating hormone receptor (TSHR) signaling pathway - wild type cell line counter screen (AID 1259384; calls by dose curve)
# Procedure, shortened: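 Counter screen in untransfected Hek293: compounds (15-point titration, triplicate) plus phosphodiesterase inhibitor Ro20-1724 added after 18 h plating; 30 min RT. Intracellular cAMP via competitive d2/cryptate immunoassay, 1 h incubation.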
# [19] = target: Estrogen receptor beta (Homo sapiens) (UniProt Q92731); assay: qHTS assay to identify small molecule antagonists of the estrogen receptor beta (ER-beta) signaling pathway (AID 1259378; active means well fitted inhibition curve with a large enough effect in the signal ratio in the repeat runs, not every such curve was filed as active; the % refers to the signal ratio)
# Procedure, shortened: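 Antagonist mode: compounds added to beta-lactamase reporter HEK293T ER-beta-UAS cells stimulated with E2 (1nM final), 16 hr at 37C. LiveBLAzer B/G FRET substrate, 2 hours room temperature, fluorescence read-out.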
# [20] = target: Androgen receptor (Homo sapiens) (UniProt P10275); assay: qHTS assay to identify small molecule agonists of the androgen receptor (AR) signaling pathway in the presence of an antagonist (AID 1259381; calls by dose curve; further: nearly all actives have a fitted effect of over 15% in size; further: potency means the concentration at half of the fitted maximal effect)
# Sequence of Androgen receptor (Homo sapiens) (P10275 whole entry, looked up): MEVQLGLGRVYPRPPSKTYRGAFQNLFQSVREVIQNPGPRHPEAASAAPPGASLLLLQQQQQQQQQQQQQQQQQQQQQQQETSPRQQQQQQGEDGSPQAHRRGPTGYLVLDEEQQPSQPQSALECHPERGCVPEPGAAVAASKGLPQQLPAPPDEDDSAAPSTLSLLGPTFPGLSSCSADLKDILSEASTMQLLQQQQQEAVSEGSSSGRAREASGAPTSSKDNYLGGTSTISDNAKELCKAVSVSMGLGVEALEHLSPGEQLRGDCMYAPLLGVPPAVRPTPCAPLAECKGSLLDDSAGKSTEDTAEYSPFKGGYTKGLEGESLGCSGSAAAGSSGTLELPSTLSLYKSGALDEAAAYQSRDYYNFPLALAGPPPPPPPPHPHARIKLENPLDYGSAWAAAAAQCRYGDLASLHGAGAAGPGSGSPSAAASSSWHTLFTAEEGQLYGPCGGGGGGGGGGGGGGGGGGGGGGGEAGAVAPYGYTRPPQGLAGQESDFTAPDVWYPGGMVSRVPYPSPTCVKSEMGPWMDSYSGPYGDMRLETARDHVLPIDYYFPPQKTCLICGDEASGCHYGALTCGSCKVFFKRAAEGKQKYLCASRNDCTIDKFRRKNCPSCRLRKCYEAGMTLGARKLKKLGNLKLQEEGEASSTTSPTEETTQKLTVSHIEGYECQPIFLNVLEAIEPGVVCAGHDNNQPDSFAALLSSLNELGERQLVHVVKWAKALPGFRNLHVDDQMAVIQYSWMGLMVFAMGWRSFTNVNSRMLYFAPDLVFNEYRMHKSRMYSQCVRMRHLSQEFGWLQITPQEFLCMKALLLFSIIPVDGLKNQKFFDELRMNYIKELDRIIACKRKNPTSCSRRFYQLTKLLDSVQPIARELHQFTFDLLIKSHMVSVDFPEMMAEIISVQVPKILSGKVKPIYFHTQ
# Procedure, shortened: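 Reporter-gene luminescence from MDA-kb2 cells exposed 16hr at 37C (0% CO2) to 15-point compound titrations with 3.0uM final nilutamide as AR antagonist.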
smiles,measurement,setting,value
CC1(C)CCC(C)(C)c2cc(NC(=O)c3ccc(C(=O)O)cc3)ccc21,Potency,[1],inactive
same,Potency,[2],inactive
same,Potency,[3],inactive
same,Potency,[4],inactive
same,Potency,[5],inactive
same,Potency,[6],inactive
same,Potency,[7],16.8 µM (active)
same,Potency,[8],inactive
same,Potency,[9],inactive
same,outcome,[10],inactive
CCCCOc1cc(C(=O)OCCN(CC)CC)ccc1N,Potency,[1],inactive
same,Potency,[2],inactive
same,Potency,[3],inactive
same,Potency,[11],inactive
same,Potency,[12],inactive
same,Potency,[6],inactive
same,outcome,[13],inactive
same,Potency,[7],inactive
same,Potency,[14],inactive
same,Potency,[15],inactive
same,Potency,[8],inactive
same,Potency,[9],inactive
same,outcome,[10],inactive
same,outcome,[16],inactive
same,Potency,[17],inactive
CCCCCOC(=O)COc1cc(N2C(=O)C3=C(CCCC3)C2=O)c(F)cc1Cl,Potency,[1],inactive
same,Potency,[2],inactive
same,Potency,[3],inactive
same,Potency,[4],inactive
same,Potency,[12],inactive
same,Potency,[18],inactive
same,Potency,[5],inactive
same,Potency,[6],inactive
same,outcome,[13],inactive
same,Potency,[7],inactive
same,Potency,[14],inactive
same,Potency,[15],inactive
same,Potency,[8],inactive
same,Potency,[9],inactive
same,outcome,[10],inactive
Nc1ccc(C(=O)N2CC3CC(CN(Cc4ccccc4)C3)C2)cc1,Potency,[1],inactive
same,Potency,[2],inactive
same,Potency,[19],inactive
same,Potency,[4],inactive
same,Potency,[12],inactive
same,Potency,[18],inactive
same,Potency,[5],inactive
same,Potency,[6],inactive
same,Potency,[14],inactive
same,Potency,[8],inactive
same,Potency,[9],inactive
same,outcome,[10],inactive
same,outcome,[16],inactive
same,Potency,[17],inactive
O=C(C(=O)c1ccc(Br)cc1)c1ccc(Br)cc1,Potency,[1],6.78 µM (active)
same,activation,[2],0.63% [at 19 µM]
same,"activity change, negative = cytotoxicity",[11],0.571% [at 19 µM]
same,Potency,[20],15.2 µM (active)
same,"activity change, negative = cytotoxicity",[4],-2.64% [at 19 µM]
same,activation,[12],0.308% [at 19 µM]
same,"activity change, negative = inhibition",[5],-5.08% [at 19 µM]
same,"activity change, negative = cytotoxicity",[6],0.0353% [at 19 µM]
same,"activity change, negative = cytotoxicity",[15],14.5% [at 19 µM]
same,"viability change, negative = cytotoxic",[8],7.81% [at 15.8 µM]
same,"activity change, negative = cytotoxicity",[9],0.5% [at 15.8 µM]
same,activation,[10],2.2% [at 15.8 µM]
same,"activity, negative = inhibition",[16],-2.27% [at 10.5 µM]
same,activation,[17],0.083% [at 11.8 µM]
CCCCCCCCC(CO)CCCCCC (centres undefined),Potency,[1],inactive
same,Potency,[2],inactive
same,Potency,[19],inactive
same,Potency,[4],inactive
same,Potency,[12],inactive
same,Potency,[5],inactive
same,Potency,[6],inactive
same,outcome,[13],inactive
same,Potency,[7],inactive
same,Potency,[14],inactive
same,Potency,[15],inactive
same,Potency,[8],inactive
same,Potency,[9],inactive
same,outcome,[10],inactive
CCCCOC(=O)/C=C\C(=O)OCCCC,Potency,[1],inactive
same,Potency,[2],inactive
same,Potency,[3],inactive
same,Potency,[4],inactive
same,Potency,[12],inactive
same,Potency,[5],inactive
same,Potency,[6],inactive
same,outcome,[13],inactive
same,Potency,[7],inactive
same,Potency,[14],inactive
same,Potency,[8],inactive
same,Potency,[9],inactive
same,outcome,[10],inactive
same,outcome,[16],inactive
same,Potency,[17],inactive
CC1CCc2cc(F)cc3c(=O)c(C(=O)O)cn1c23 (centres undefined),Potency,[1],inactive
same,Potency,[2],inactive
same,Potency,[3],inactive
same,Potency,[11],inactive
same,Potency,[4],inactive
same,Potency,[18],inactive
same,Potency,[5],inactive
same,Potency,[6],inactive
same,outcome,[13],inactive
same,Potency,[7],inactive
same,Potency,[14],inactive
same,Potency,[15],inactive
same,Potency,[8],inactive
CC(=O)SCc1ccco1,Potency,[1],inactive
same,Potency,[19],inactive
same,Potency,[3],inactive
same,Potency,[11],inactive
same,Potency,[20],inactive
same,Potency,[4],inactive
same,Potency,[12],inactive
same,Potency,[18],inactive
same,Potency,[5],inactive
same,Potency,[6],inactive
same,outcome,[13],inactive
same,Potency,[7],inactive
same,Potency,[14],inactive
same,Potency,[15],inactive
same,Potency,[8],inactive
same,Potency,[9],inactive
same,outcome,[10],inactive
same,outcome,[16],inactive
same,Potency,[17],inactive
